For experiment [1], the target named is Nuclear receptor coactivator 3 (Homo sapiens) (UniProt Q9Y6Q9). Briefly: NCOA3 GAL4-fusion reporter inhibition – cell-based, luminescence, quadruplicate, confirmation (AID 588792;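 active = mean inhibition over 43.08%, the solvent-only control mean plus 3 SD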;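 also: 0% = DMSO treated cells and 100% = gossypol at 36 µM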). Conditions: HEK293 GAL4-SRC3 luciferase reporter, at 3.6 µM, active compounds read high. (In general: Reporter assays use an easily measured gene product as a stand-in for the process of interest.)

Experiment [2] has as its system transactivating tegument protein VP16 (Human herpesvirus 1), Gal4-VP16 luciferase reporter. Briefly: repression of VP16-driven luciferase reporter – cell-based, luminescence, high throughput, counter-screen for SRC3 inhibitor project (AID 588794; in the data active = inhibition above about 30%). The settings on record: mammalian cells, at 3.6 µM, active compounds read high.
The target of experiment [3] is Nuclear receptor coactivator 1 (Homo sapiens) (UniProt Q15788). Briefly: NCOA1 GAL4-fusion reporter inhibition – cell-based, luminescence, quadruplicate, confirmation (AID 588820;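 active = mean inhibition above 46.68%, the untreated control wells mean plus 3 SD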;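 also: 0% = DMSO wells and 100% = gossypol 36 µM treated wells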). The settings on record: HEK293 GAL4-SRC1 luciferase reporter, at 3.6 µM, active compounds read high.
A short description of experiment [4]: repression of VP16-driven luciferase reporter – cell-based, luminescence, high throughput, counter-screen for SRC1 inhibitor project (AID 588824). The settings on record: cell-based VP16 transactivation luciferase luminescence; at 3.6 µM; active compounds read high.

Usually inhibition stands for the drop in the measured response relative to a control, in per cent.

Values without a mark were called inactive. Calls of active or inactive are those of the source. Rule as the data show it, unless noted: active = inhibition above about 25%; inactive = the rest.

Chain of Nuclear receptor coactivator 1 (Homo sapiens) (Q15788 whole entry, looked up, the tested form may be a part): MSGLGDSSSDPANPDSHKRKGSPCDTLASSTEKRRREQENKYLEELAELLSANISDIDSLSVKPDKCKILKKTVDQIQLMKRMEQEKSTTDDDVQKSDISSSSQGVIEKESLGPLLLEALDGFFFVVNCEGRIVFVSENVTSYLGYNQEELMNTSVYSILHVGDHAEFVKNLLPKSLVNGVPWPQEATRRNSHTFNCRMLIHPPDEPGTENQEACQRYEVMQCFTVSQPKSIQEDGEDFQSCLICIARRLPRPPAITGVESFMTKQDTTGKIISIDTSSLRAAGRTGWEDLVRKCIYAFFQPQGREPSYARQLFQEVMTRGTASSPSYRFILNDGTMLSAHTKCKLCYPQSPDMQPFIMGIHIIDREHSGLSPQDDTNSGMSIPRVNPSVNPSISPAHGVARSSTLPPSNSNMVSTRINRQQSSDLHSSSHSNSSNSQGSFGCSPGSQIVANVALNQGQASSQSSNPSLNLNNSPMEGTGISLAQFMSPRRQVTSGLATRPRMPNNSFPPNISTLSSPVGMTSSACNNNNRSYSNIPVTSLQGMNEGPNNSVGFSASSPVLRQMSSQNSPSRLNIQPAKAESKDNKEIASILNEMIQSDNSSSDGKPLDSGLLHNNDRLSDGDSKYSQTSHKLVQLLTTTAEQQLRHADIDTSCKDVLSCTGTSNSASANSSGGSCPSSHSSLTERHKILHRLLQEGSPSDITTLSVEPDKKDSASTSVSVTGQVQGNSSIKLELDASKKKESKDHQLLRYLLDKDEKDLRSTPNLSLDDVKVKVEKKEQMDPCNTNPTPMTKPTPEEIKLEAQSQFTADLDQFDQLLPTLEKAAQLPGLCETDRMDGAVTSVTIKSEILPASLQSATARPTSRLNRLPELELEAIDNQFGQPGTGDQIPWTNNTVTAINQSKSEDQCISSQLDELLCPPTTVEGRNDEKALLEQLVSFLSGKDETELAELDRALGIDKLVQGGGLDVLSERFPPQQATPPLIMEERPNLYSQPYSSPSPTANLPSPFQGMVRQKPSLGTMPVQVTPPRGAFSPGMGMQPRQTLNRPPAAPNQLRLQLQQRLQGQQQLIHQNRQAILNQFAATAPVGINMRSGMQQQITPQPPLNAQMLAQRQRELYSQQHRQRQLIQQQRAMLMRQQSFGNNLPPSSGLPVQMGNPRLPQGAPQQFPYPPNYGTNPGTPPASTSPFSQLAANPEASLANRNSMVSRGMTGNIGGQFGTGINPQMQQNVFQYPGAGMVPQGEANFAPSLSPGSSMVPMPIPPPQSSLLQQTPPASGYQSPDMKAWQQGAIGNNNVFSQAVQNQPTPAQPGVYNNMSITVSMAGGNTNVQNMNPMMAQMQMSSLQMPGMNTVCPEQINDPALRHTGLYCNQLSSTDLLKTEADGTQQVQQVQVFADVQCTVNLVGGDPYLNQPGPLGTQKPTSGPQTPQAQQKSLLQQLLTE
Chain of Nuclear receptor coactivator 3 (Homo sapiens) (Q9Y6Q9 whole entry, looked up, the tested form may be a part): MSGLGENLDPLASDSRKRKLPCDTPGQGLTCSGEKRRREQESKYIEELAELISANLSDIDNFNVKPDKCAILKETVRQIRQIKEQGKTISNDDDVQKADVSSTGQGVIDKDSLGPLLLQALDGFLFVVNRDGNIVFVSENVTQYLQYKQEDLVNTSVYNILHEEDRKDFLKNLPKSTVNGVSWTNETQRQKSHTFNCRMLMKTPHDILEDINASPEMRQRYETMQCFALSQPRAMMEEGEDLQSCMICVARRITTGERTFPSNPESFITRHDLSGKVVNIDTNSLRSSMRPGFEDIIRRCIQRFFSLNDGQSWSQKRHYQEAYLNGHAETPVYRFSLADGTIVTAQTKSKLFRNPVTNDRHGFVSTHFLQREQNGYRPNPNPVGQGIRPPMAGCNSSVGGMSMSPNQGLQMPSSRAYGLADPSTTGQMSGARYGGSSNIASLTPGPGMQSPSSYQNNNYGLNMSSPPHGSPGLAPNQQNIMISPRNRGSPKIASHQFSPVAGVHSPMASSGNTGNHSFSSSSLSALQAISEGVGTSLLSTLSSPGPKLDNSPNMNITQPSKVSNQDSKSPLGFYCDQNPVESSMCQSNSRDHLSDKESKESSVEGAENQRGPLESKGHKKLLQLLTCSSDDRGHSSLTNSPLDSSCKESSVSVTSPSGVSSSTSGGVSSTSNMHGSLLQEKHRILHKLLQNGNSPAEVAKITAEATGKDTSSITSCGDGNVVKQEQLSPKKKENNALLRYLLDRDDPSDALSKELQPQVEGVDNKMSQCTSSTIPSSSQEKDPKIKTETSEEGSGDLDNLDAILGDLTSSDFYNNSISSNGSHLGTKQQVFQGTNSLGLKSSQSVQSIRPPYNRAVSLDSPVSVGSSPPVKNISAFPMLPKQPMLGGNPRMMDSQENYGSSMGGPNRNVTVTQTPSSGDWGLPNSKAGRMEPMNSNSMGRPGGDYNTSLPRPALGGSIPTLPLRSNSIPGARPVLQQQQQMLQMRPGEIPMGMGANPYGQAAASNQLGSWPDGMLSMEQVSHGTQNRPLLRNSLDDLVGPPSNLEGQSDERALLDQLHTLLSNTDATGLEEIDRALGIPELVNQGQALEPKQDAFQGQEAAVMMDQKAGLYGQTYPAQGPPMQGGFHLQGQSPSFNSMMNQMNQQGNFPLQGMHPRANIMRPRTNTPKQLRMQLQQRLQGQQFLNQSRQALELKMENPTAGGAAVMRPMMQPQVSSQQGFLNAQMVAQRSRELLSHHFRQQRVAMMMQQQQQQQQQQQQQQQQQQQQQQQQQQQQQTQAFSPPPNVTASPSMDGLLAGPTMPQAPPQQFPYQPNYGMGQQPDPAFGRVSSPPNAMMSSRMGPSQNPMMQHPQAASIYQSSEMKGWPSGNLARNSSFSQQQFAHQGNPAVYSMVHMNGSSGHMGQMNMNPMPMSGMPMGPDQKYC

On to `COC1C(CO)OC(n2c3c(Cl)cccc3c3c4c(c5c6cccc(Cl)c6[nH]c5c32)C(=O)NC4=O)C(O)C1O` (stereo unspecified), for which the inhibition in experiment [1] is 68.3% (active); in experiment [2], 49.2% (active); in experiment [3], 23.4%; in experiment [4], 42.6% (active).
For the compound `CC(=O)NC(c1ccc(C)cc1)c1cc(Cl)c2cccnc2c1O` (stereo unspecified), the inhibition in experiment [1] was 26.4%; in experiment [2] it was 22.3%; in experiment [3], 36.4%; in experiment [4] it was 29.6% (active).
For the compound `c1ccc(-c2noc(-c3ccc4c(c3)OCO4)n2)nc1`, the inhibition was 17.6% in experiment [1], 7.86% in experiment [2], 8.09% in experiment [3] and 33.7% (active) in experiment [4].
For `CC(C)(C)NC(=O)CSc1nc2ccc(NC(=O)CSc3nnnn3Cc3ccccc3)cc2s1`, the inhibition in experiment [1] is 0.03%; in experiment [2] it was 28.7%; in experiment [3], 3.45%; in experiment [4] it was 26.4% (active).
Turning to `O=C(Nc1cccnc1)c1ccc(C(=O)Nc2cccnc2)cc1`, the inhibition in experiment [1] is 32.2%; in experiment [2], 19.1%; in experiment [3], 23.3%; in experiment [4], 20.4%.
For `CCN(CC)CCNC(=O)c1ccc2c(c1NCCO)C(=O)c1ccccc1C2=O` the same measures were -15.3%, -1.86%, -19.2% and -8.97%.
For `Cc1ccc(S(=O)(=O)N2CCOCC2)cc1NC(=O)CN1CCN(c2ccc(O)cc2)CC1`, the inhibition in experiment [1] was 12.4%; in experiment [2], -1.58%; in experiment [3] it was -6.12%; in experiment [4] it was 11.1%.
`CC(=O)N(C(C)=O)c1ncc2c([nH]c3ccccc32)c1C#N`: the inhibition was 47.9% (active) in experiment [1], 30.6% (active) in experiment [2], 48.5% (active) in experiment [3] and 26.8% (active) in experiment [4].
Take `O=C(NN=C(c1ccccc1)c1ccccn1)c1ccccc1`: the inhibition in experiment [1] is 44.2% (active); in experiment [2], 42.1% (active); in experiment [3] it was 36.7%; in experiment [4] it was 43.1% (active).
Consider `CCN1CCN(c2ccc(Nc3ccnc4ccccc34)cc2)CC1`, for which the inhibition is 43.5% (active) in experiment [1], 32.1% (active) in experiment [2], 40.1% in experiment [3] and 42.5% (active) in experiment [4].
Turning to `Cn1nnnc1N=N/C(=N/Nc1ccccc1)c1ccccc1`, the inhibition in experiment [1] was 79.8% (active); in experiment [2] it was 42.9% (active); in experiment [3] it was 55.5% (active); in experiment [4], 32.8% (active).
For `O=C1C(F)=CC(COC(c2ccccc2)(c2ccccc2)c2ccccc2)OC1n1cc(F)c(=O)[nH]c1=O` (stereo unspecified), the inhibition in experiment [1] is 66% (active); in experiment [2], 60.3% (active); in experiment [3] it was -11.1%; in experiment [4], 62.1% (active).
The like results for `c1cncc(CNc2ncnc3ccc(-c4ccoc4)cc23)c1` were, in that order, 75.2% (active), 42.8% (active), 66% (active) and 47.8% (active).
Take `O=C(/C=C/c1ccc(OCCCF)cc1)Nc1ccnc(-c2cccnc2)n1`: the inhibition in experiment [1] is 17.1%; in experiment [2] it was 11.1%; in experiment [3], -25.6%; in experiment [4], 15.8%.
With `OCCNc1ncnc2ccc(Br)cc12`, the inhibition in experiment [1] was 21.8%; in experiment [2], 30.6% (active); in experiment [3], 29.2%; in experiment [4], 16.2%.
Take `CN(C)CC(C(=O)c1ccccc1)c1ccccc1` (stereo unspecified): the inhibition in experiment [1] was 38.8%; in experiment [2] it was 46.8% (active); in experiment [3], 32%; in experiment [4], 41.8% (active).
On to `O=C(NC(=O)N1CCN(c2cccc(Cl)c2)CC1)c1ccccc1`, for which the inhibition was 23.9% in experiment [1], 43.6% (active) in experiment [2], 17.9% in experiment [3] and 41.2% (active) in experiment [4].
The like results for `CN(c1ncnc(N)c1[N+](=O)[O-])C1CCS(=O)(=O)C1` (stereo unspecified) were, in that order, 55.2% (active), 35.7% (active), 52.7% (active) and 34.1% (active).
Regarding `CCCOc1ccc(/C=N/Nc2ccccc2[N+](=O)[O-])c(O)c1`, the inhibition in experiment [1] was 27.7%; in experiment [2] it was 5%; in experiment [3] it was -59.5%; in experiment [4] it was -39.9%.
On to `O=C(N/N=C/c1ccccc1O)/C(=C/c1ccccc1)CCO`, for which the inhibition was 16.7% in experiment [1], 18.1% in experiment [2], 20% in experiment [3] and 19.2% in experiment [4].
For `Cc1ccc(C(=O)CSc2cnc3ccccc3n2)cc1C` the same measures were -16.1%, -33%, -96.7% and -68.1%.
`Cc1ccc(N=c2c([N+](=O)[O-])nn(-c3ccc4c(c3)OCCO4)n2O)cc1F`: the inhibition in experiment [1] is 36.5%; in experiment [2], -0.46%; in experiment [3], 19.9%; in experiment [4], -9.63%.
For `COc1ccc(-n2cnc3c(sc4nccc(N(C)C)c43)c2=O)cc1` the same measures were 40.1%, 22.4%, 33.3% and 11.8%.
On to `Cc1ccc(CNc2ncnc3ccc(-c4ccoc4C)cc23)o1`, for which the inhibition was 58.8% (active) in experiment [1], 52% (active) in experiment [2], 62% (active) in experiment [3] and 50.9% (active) in experiment [4].
The like results for `Cc1cc(=O)[nH]c(N/N=C/c2cc(C)n(CC(F)(F)F)c2C)n1` were, in that order, 22%, 60.4% (active), 43.5% and 60.3% (active).
In the case of `CN1CCN(c2ncnc3scc(-c4ccccc4Cl)c23)CC1`, the inhibition was 59.6% (active) in experiment [1], 41.5% (active) in experiment [2], 55.4% (active) in experiment [3] and 44.3% (active) in experiment [4].
For the compound `COc1cc2cncc(Cc3ccc(Cl)cc3)c2cc1OC`, the inhibition is 42.2% in experiment [1], 40.7% (active) in experiment [2], 56.2% (active) in experiment [3] and 39.4% (active) in experiment [4].
For the compound `Cc1c(Cl)c([N+](=O)[O-])nn1Cc1ccc(C(=O)N/N=C\c2cc(Cl)ccc2O)o1`, the inhibition in experiment [1] was 57.4% (active); in experiment [2] it was 48.7% (active); in experiment [3], 55.5% (active); in experiment [4], 52.9% (active).
The like results for `O=S(=O)(/C(=C\c1ccc(C(F)(F)F)cc1)c1nc2ccccc2[nH]1)c1ccccc1` were, in that order, 69.8% (active), 25.6%, -29.1% and 42.4% (active).
Take `COC(=O)c1cc(N/C(N)=N/c2nc(C)cc(C)n2)cc(C(=O)OC)c1`: the inhibition in experiment [1] was 27.3%; in experiment [2], 55.4% (active); in experiment [3], 48.2% (active); in experiment [4] it was 52% (active).
With `O=C(Nc1cccc(S(=O)(=O)Nc2ccccc2Cl)c1)c1ccc(Cl)nc1`, the inhibition in experiment [1] is -1.42%; in experiment [2] it was 27.7%; in experiment [3], 5.83%; in experiment [4] it was 32.2% (active).
Turning to `CC(C)(C)c1nnc(N/N=C/c2ccccc2O)n(N)c1=O`, the inhibition in experiment [1] was 80.1% (active); in experiment [2], 76.7% (active); in experiment [3] it was 74.4% (active); in experiment [4] it was 76.2% (active).
The like results for `CCN(CC)S(=O)(=O)c1ccc(/C=C/C(=O)Nc2ccc(Br)cc2F)cc1` were, in that order, 21.2%, 40.3% (active), 16% and 41.9% (active).
Regarding `COc1ccc(-c2c[n+]3c(n2-c2ccccc2)SCC3)cc1`, the inhibition in experiment [1] is 17.9%; in experiment [2] it was 14.3%; in experiment [3], 11.1%; in experiment [4] it was 21%.
In the case of `Nc1ncnc(NCc2ccccc2)c1[N+](=O)[O-]`, the inhibition in experiment [1] is 38.8%; in experiment [2], 26.7%; in experiment [3], 38.1%; in experiment [4], 42.4% (active).
For `O=C(NCc1ccc(Cl)cc1)c1csc(-c2cccnc2)n1` the same measures were 13.6%, 16.3%, 10.2% and 7.38%.
The like results for `CC1CCc2c(sc(NC(=O)c3cccs3)c2C(=O)O)C1` (stereo unspecified) were, in that order, 33.8%, 60.6% (active), 11.8% and 54.1% (active).
As to `Cc1ccc(S(=O)(=O)NC(CC(C)C)C(=O)NCC(c2ccco2)N2CCCCC2)cc1` (stereo unspecified), the inhibition in experiment [1] is 27%; in experiment [2] it was 2.93%; in experiment [3], 32.8%; in experiment [4], -1.82%.
For `C#CCN(C[C@@H]1[C@@H](OC(=O)NCCCCCC)[C@@H](OC(=O)NCCCCCC)Cn2c(=O)ccc(=O)n21)S(=O)(=O)c1ccc(C)cc1`, the inhibition in experiment [1] was 23.3%; in experiment [2] it was 31.7% (active); in experiment [3], 23.8%; in experiment [4] it was 33.4% (active).
For `Cn1c(Sc2ccc(Cl)cc2)c(C=O)c2ccccc21`, the inhibition in experiment [1] is 52.3% (active); in experiment [2], 43.6% (active); in experiment [3], 60% (active); in experiment [4] it was 37% (active).
On to `CCc1nc(Cl)c(C#N)c2c1CCCC2`, for which the inhibition in experiment [1] was 43.2% (active); in experiment [2] it was 34.1% (active); in experiment [3], 34.8%; in experiment [4], 28.9% (active).
Consider `NC(=S)N/N=C1\CCSc2ccc(Cl)cc21`, for which the inhibition in experiment [1] was 39.3%; in experiment [2], 22.9%; in experiment [3] it was 6.53%; in experiment [4], 16.1%.
Consider `CC1Sc2ccc(Cl)cc2-c2nc(N)ncc21` (stereo unspecified), for which the inhibition in experiment [1] is 43.9% (active); in experiment [2], 32.3% (active); in experiment [3] it was 48.2% (active); in experiment [4], 39.7% (active).
For the compound `CCOc1cc(C(N)=O)cc(Br)c1OCC`, the inhibition in experiment [1] was 37.3%; in experiment [2] it was 22.4%; in experiment [3] it was 43.4%; in experiment [4] it was 21.6%.
Regarding `CCCS(=O)(=O)Nc1ccc(Nc2c3ccccc3nc3ccccc23)c(OC)c1`, the inhibition in experiment [1] was 64.2% (active); in experiment [2], 17.1%; in experiment [3], 56.8% (active); in experiment [4] it was 2.6%.
Turning to `CN(C)S(=O)(=O)c1ccc(-c2csc(N/N=C/c3ccco3)n2)cc1`, the inhibition in experiment [1] was -2.21%; in experiment [2], 16.7%; in experiment [3] it was -22.3%; in experiment [4] it was 20.1%.
For `COc1ccc(C(=O)Cn2c(C(C)=O)nc3ccccc32)cc1`, the inhibition in experiment [1] was -0.47%; in experiment [2] it was -3.82%; in experiment [3], -13.6%; in experiment [4], -8.2%.
Regarding `Cc1csc(CNc2ncnc3ccc(-c4ccoc4)cc23)c1`, the inhibition in experiment [1] was 52.7% (active); in experiment [2], 47.6% (active); in experiment [3], 48% (active); in experiment [4], 44.5% (active).
For `OCCN1CCN(C(=S)c2ccc(-c3ccccc3)cc2)CC1` the same measures were 35.6%, 4.96%, 36.8% and 6.4%.
The like results for `COc1cccc(/C=N/NC(=O)c2cc(-c3cccn3C)n[nH]2)c1O` were, in that order, 41.2%, 35.7% (active), 37.6% and 35.6% (active).
For `c1ccc2c(-c3cncc4ccccc34)cncc2c1`, the inhibition in experiment [1] was 31.4%; in experiment [2], 32.7% (active); in experiment [3], 36.4%; in experiment [4], 28% (active).
For `O=c1cccc2c1c1cc[nH]c3ccc(=O)n2c31` the same measures were 43%, 32.9% (active), 54.3% (active) and 40% (active).
For `COc1cc(C(=O)OCC(=O)Nc2sccc2C(N)=O)cc(OC)c1OC` the same measures were 42.7%, 10.3%, -42.7% and 5.18%.
Turning to `Cc1nc(N)nc(N)c1-c1ccc(Cl)c(Cl)c1`, the inhibition was 58.5% (active) in experiment [1], 24.5% in experiment [2], 54.2% (active) in experiment [3] and 33.6% (active) in experiment [4].
